{"source": "PubChem BioAssay AID1159580", "about": "(chemical genetic matrix, 2015)", "test": "chemical genetic growth profiling, strain panel (AID 1159580);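 further: tested at 20 µM; growth read once vehicle control cultures reached saturation at 30 °C; 1 = growth at the plate median or of vehicle wells; lower values mean less growth of the strain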", "conditions": "growth OD", "note": "The campaign covered roughly 5,500 compounds. About 2,000 (36%) were called active. Roughly 18% stayed inconclusive and do not appear here. This is one part of the list. A number with no mark means an inactive call. No stated cut-off is given here; in the data, active means normalized growth mostly below about 0.91 (no sharp cut-off); inconclusive means no clear call, values can overlap the other calls; inactive means mostly above about 0.92."}
{"smiles": "O=[N+]([O-])c1ccc(S(=O)(=O)c2ccc(Cl)cc2)cc1O", "values": [{"measurement": "normalized growth", "setting": "S. cerevisiae deletion strains, locus YAL013W, strain DEP1, active compounds read low", "value": "0.82 (active)"}, {"measurement": "normalized growth", "setting": "S. cerevisiae deletion strains, locus YBR229C, strain ROT2, active compounds read low", "value": "0.766 (active)"}, {"measurement": "normalized growth", "setting": "S. cerevisiae deletion strains, locus YDL101C, strain DUN1, active compounds read low", "value": "0.715 (active)"}, {"measurement": "normalized growth", "setting": "S. cerevisiae deletion strains, locus YDL134C, strain PPH21, active compounds read low", "value": 0.938}, {"measurement": "normalized growth", "setting": "S. cerevisiae deletion strains, locus YDR150W, strain NUM1, active compounds read low", "value": 0.811}, {"measurement": "normalized growth", "setting": "S. cerevisiae deletion strains, locus YEL061C, strain CIN8, active compounds read low", "value": 0.924}, {"measurement": "normalized growth", "setting": "S. cerevisiae deletion strains, locus YGR078C, strain PAC10, active compounds read low", "value": "0.81 (active)"}, {"measurement": "normalized growth", "setting": "S. cerevisiae deletion strains, locus YHR030C, strain SLT2, active compounds read low", "value": 0.954}, {"measurement": "normalized growth", "setting": "S. cerevisiae deletion strains, locus YHR087W, strain rtc3, active compounds read low", "value": "0.692 (active)"}, {"measurement": "normalized growth", "setting": "S. cerevisiae deletion strains, locus YJR043C, strain POL32, active compounds read low", "value": "0.832 (active)"}, {"measurement": "normalized growth", "setting": "S. cerevisiae deletion strains, locus YJR075W, strain HOC1, active compounds read low", "value": "0.64 (active)"}, {"measurement": "normalized growth", "setting": "S. cerevisiae deletion strains, locus YKL190W, strain CNB1, active compounds read low", "value": 0.978}, {"measurement": "normalized growth", "setting": "S. cerevisiae deletion strains, locus YLR039C, strain RIC1, active compounds read low", "value": "0.723 (active)"}, {"measurement": "normalized growth", "setting": "S. cerevisiae deletion strains, locus YLR058C, strain SHM2 (second series), active compounds read low", "value": "0.822 (active)"}, {"measurement": "normalized growth", "setting": "S. cerevisiae deletion strains, locus YLR085C, strain ARP6, active compounds read low", "value": 0.947}, {"measurement": "normalized growth", "setting": "S. cerevisiae deletion strains, locus YLR262C, strain YPT6, active compounds read low", "value": "0.639 (active)"}, {"measurement": "normalized growth", "setting": "S. cerevisiae deletion strains, locus YML094W, strain GIM5, active compounds read low", "value": 0.94}, {"measurement": "normalized growth", "setting": "S. cerevisiae deletion strains, locus YMR219W, strain ESC1, active compounds read low", "value": "0.797 (active)"}, {"measurement": "normalized growth", "setting": "S. cerevisiae deletion strains, locus YMR263W, strain SAP30, active compounds read low", "value": "0.814 (active)"}, {"measurement": "normalized growth", "setting": "S. cerevisiae deletion strains, locus YNL153C, strain GIM3, active compounds read low", "value": "0.846 (active)"}, {"measurement": "normalized growth", "setting": "S. cerevisiae deletion strains, locus YNL298W, strain CLA4 (second series), active compounds read low", "value": 0.915}, {"measurement": "normalized growth", "setting": "S. cerevisiae deletion strains, locus YNL322C, strain KRE1, active compounds read low", "value": "0.86 (active)"}, {"measurement": "normalized growth", "setting": "S. cerevisiae deletion strains, locus YNR030W, strain Alg12, active compounds read low", "value": 0.94}, {"measurement": "normalized growth", "setting": "S. cerevisiae deletion strains, locus YPL055C, strain LGE1, active compounds read low", "value": "0.709 (active)"}, {"measurement": "normalized growth", "setting": "S. cerevisiae deletion strains, locus YPL241C, strain CIN2, active compounds read low", "value": 0.934}, {"measurement": "normalized growth", "setting": "S. cerevisiae deletion strains, locus YPR135W, strain CTF4, active compounds read low", "value": 0.99}, {"measurement": "normalized growth", "setting": "S. cerevisiae strains, strain wild type, active compounds read low", "value": 0.952}]}
